# Results: the supplement of paper PMC4166925
# ± gives the standard deviation of the averaged measurements. Over roughly 33,000 sequences, “E-score (dimensionless, -0.5 to 0.5)” has its median near -0.049; the highest 2% begin near 0.37. Only a selection was taken, and the highest values are over-represented in it overall.
# Test system: T1, PmTbr T-box DNA-binding domain (GST fusion)
# T1 sequence: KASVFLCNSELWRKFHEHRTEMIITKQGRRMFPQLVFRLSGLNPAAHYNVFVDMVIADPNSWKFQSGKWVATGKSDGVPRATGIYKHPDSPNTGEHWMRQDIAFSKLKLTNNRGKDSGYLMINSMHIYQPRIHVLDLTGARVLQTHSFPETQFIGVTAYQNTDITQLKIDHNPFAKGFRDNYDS
# Test: PBM E-score of 8-mer (E-score (dimensionless, -0.5 to 0.5)); Tbr is Tbrain of the sea star Patiria miniata (Pm) or the sea urchin Strongylocentrotus purpuratus (Sp); higher = stronger binding preference
# Details: the construct has about 5 more residues each side
# Procedure: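 Universal protein-binding microarray (Agilent AMADID 016060, 60-bp probes with a 35-bp variable region) incubated with 200 nM GST-fused Patiria miniata Tbr T-box DNA-binding domain (residues 272-466) in PBS pH 7.5. Scored for every ungapped 8-mer (given with its reverse complement) by the Universal PBM Analysis Suite as E-score (modified Wilcoxon-Mann-Whitney enrichment, range -0.5 to 0.5; >0.45 counts as bound) and Z-score of median probe intensity. Two replicate arrays (datasets 1 and 2).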
row,Sequence,PBM E-score of 8-mer
1,ATTCGCAC,0.4784 ± 0.002
2,CGGGCCCG,0.108 ± 0.013
3,CGAAGGGA,0.00651 ± 0.088
4,AATGGCGA,0.163 ± 0.021
5,CTACCAGA,-0.1381 ± 0.0011
6,CTCACAAC,0.3462 ± 0.0029
7,GGTGTTGA,0.4746 ± 0.0036
8,CATCGCGA,0.15 ± 0.043
9,GGCACCCA,0.217 ± 0.018
10,CCATCAGG,0.0307 ± 0.054
11,CACTTCAC,0.396 ± 0.012
12,TTCGCGAA,0.3702 ± 0.0034
13,CAGACCTG,-0.0919 ± 0.036
14,CACACCGC,0.334 ± 0.027
15,ATTAACAG,0.143 ± 0.048
16,CATAGTAG,-0.286 ± 0.031
17,GTCCAACA,0.198 ± 0.045
18,CGTGCGAA,0.448 ± 0.0091
19,ATTGCCTA,-0.134 ± 0.077
20,ACTTGTAA,0.0472 ± 0.082
21,TCCTAGAA,-0.0822 ± 0.13
22,ATCACACG,0.39 ± 0.0083

row,Sequence,PBM E-score of 8-mer
1,AGAGAAAG,0.0684 ± 0.065
2,ACACTACG,0.283 ± 0.0065
3,CACCAGTA,0.132 ± 0.018
4,TAACACAA,0.313 ± 0.0094
5,AATGTGAT,0.258 ± 0.039
6,AATCTTTA,-0.0517 ± 0.059
7,AGTAACAA,0.167 ± 0.0063
8,CCACCTGA,0.172 ± 0.044
9,AATAGGTC,-0.258 ± 0.012
10,GGTGACAA,0.47312 ± 1.4e-05
11,CTTCACCC,0.0387 ± 0.019
12,CTTCGCGC,0.3742 ± 0.0014
13,TCGGACAA,-0.0104 ± 0.018
14,CAGCACCA,0.0936 ± 0.032
15,ACCCCCTG,0.0477 ± 0.028
16,ACTCTTAT,-0.0869 ± 0.047
17,CCTTCACG,0.213 ± 0.0063
18,AGCACCTG,0.415 ± 0.0079
19,GCTAACAC,0.43 ± 0.0048
20,CTCGTCAC,0.3943 ± 0.0029
21,ACCTAAGT,0.0966 ± 0.0054
22,AACACGTA,0.34 ± 0.024

row,Sequence,PBM E-score of 8-mer
1,CTTACCTA,-0.153 ± 0.059
2,TCACCTCA,0.437 ± 0.00059
3,TTAGCAAA,0.173 ± 0.064
4,CATTTTGC,-0.00766 ± 0.017
5,AGATGCTG,-0.149 ± 0.035
6,ACACTGTG,0.227 ± 0.0059
7,ATAGTGTG,0.393 ± 0.033
8,GACAGCGC,0.0941 ± 0.072
9,CTCTTGAA,-0.374 ± 0.012
10,ATGGTGGC,0.271 ± 0.056
11,CAACACGA,0.161 ± 0.015
12,CTTTGTGA,0.028 ± 0.0037
13,CAGGTGGC,0.364 ± 0.018
14,TAATGCGA,0.0983 ± 0.054
15,AGAGTGCA,0.0698 ± 0.0037
16,ACTCACAG,0.314 ± 0.043
17,GCGTGAAA,0.4552 ± 0.0024
18,CCGCTAGA,0.0332 ± 0.029
19,CGTTCACC,-0.0379 ± 0.073
20,AGCGCGAG,0.319 ± 0.011
21,GTAAGCAA,-0.113 ± 0.031
22,AATTCATC,-0.0277 ± 0.0079

row,Sequence,PBM E-score of 8-mer
1,ATGACACC,0.463 ± 0.0098
2,CGTGAACA,0.321 ± 0.021
3,CGTTGGTA,-0.0221 ± 0.009
4,CACTAGGG,-0.15 ± 0.031
5,CGTACTGA,-0.105 ± 0.017
6,AGTGTTGG,0.3857 ± 0.0032
7,TATGACAA,0.0436 ± 0.061
8,GTTGACGA,0.211 ± 0.012
9,CGTGTCGC,0.295 ± 0.023
10,ATGTAGAC,-0.237 ± 0.043
11,CCCACAGG,0.0869 ± 0.067
12,GTTTCACA,0.36 ± 0.027
13,TACTGACA,0.1838 ± 0.00074
14,CTCAAGAG,0.00045 ± 0.0019
15,GCGCAGGA,-0.0924 ± 0.067
16,CGTAACAC,0.365 ± 0.011
17,TGTGACAA,0.42 ± 0.028
18,AGGCTTGG,-0.2 ± 0.011
19,AAGTGACT,0.092 ± 0.006
20,CCTTTCGA,-0.06 ± 0.02
